Screening results as filed in PubChem BioAssay.
Pf Dd2 growth: blocks in vitro growth of P. falciparum Dd2; P. falciparum Dd2 growth, SYBR Green, 72 h; Potency, µM (highest dose often 28.9 µM), for the others: at the top dose activity, negative = inhibition, hits mostly inhibitors; actives 4.3% (n = 120,000); AID 1347417; active = well fitted inhibition curve with a large enough effect;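 also: plate controls were DMSO vehicle for no effect and reference drug for full effect; nearly all actives have a fitted effect of over 65% in size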
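Infected erythrocytes (Dd2, 0.3% parasitemia, 2.5% hematocrit final) are added to compound in RPMI-1640/Albumax II medium, grown 72 h at 37C in low oxygen, then lysed with saponin/Triton-X containing SYBR Green and read by fluorescence.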
* hit, by the source's call; i = inactive; [ ] = remark or other dose. The entries come from a sample that favours hits as a whole. Potency is read from the fitted curve at half-maximal effect.

SMILES | Pf Dd2 growth
CC(=O)N1CCN(c2nc(-c3c(C)noc3C)cc3cc(CN(C)C)oc23)CC1 | 7.9µM*
COC(=O)c1sccc1S(=O)(=O)N(CC(=O)Nc1ccc(C)cc1)c1ccccc1 | -17%
CCC(=O)Nc1ccccc1-c1nc2ccccc2n(C(C)C(=O)Nc2ccc(OC)cc2)c1=O (centres undefined) | 10µM*
CC(C)CNC1(Cc2cc(CN(C)C)on2)COC1 | 12%[44.1 µM]
Cc1nc2cccnc2n1CC1CCCN(C(=O)Nc2cccc(Cl)c2)C1 (centres undefined) | i
Cn1cc(-c2cc3n(n2)CCC(=O)N3CCCC(=O)Nc2ccc(Cl)cc2)c2ccccc21 | 2%
COc1ccccc1C(=O)N(C)Cc1cccn1C | 9%[44.1 µM]
CC[C@H]1CN(C(=O)C(C)(C)C)CC[C@H]1CC(=O)NCc1ccc(F)cc1 | i
Cc1ccc(Cl)cc1NC(=O)N1CCCC(Cn2cnc3cccnc32)C1 (centres undefined) | -11%
CC1(c2ccccc2)N(Cc2ccccc2C#N)C(=O)OC12CCN(C(=O)CN1CCOCC1)CC2 (centres undefined) | -26%
Clc1ccc(Nc2ncc(-c3cccnc3)c3c2OCC3)cc1 | 10µM*
CN(Cc1cccnc1)c1ccc2ncc(Nc3ccc(F)cc3)n2n1 | -18%[44.1 µM]
CCOc1cc(=O)n2c(c1C(=O)Nc1cc(Cl)c(OC)cc1OC)CCCC2 | -24%
COc1ccc(OC2CN(C(=O)c3ccccc3OC)C2)cc1 | 11%
Cc1cccc(OCC(=O)N2CCC(n3cc(-c4nc(-c5ccccc5)no4)nn3)C2)c1 (centres undefined) | 173%
CCc1noc(-c2ccn3c(CNC(=O)c4cc5ccccc5[nH]4)nnc3c2)n1 | -10%
Cc1ccc(C(=O)NC2CCN(c3cnn(C)c(=O)c3)CC2)cc1C | -5%
C=CCn1c(-c2cccs2)cn2cc(C(=O)NC(CC)CO)nc2c1=O (centres undefined) | 1%
CC(C)c1noc(C2CCCN(Cc3ccccc3)CCC(=O)NCC2)n1 (centres undefined) | 4.5µM*
COc1cccc(N2C(=O)NC(=NC3CCCCC3)C23CCN(C(C)=O)C3)c1 (centres undefined) | 16%
O=S(=O)(c1ccccc1)c1nc(-c2ccc(F)cc2)oc1NCc1ccccc1 | -10%
Cc1ccc(CN2CCC(C(=O)N3CCCCCCNC(=O)CC3)CC2)o1 | -11%
O=C1CC(c2noc(Cc3c(F)cccc3Cl)n2)CN1C1CCCCC1 (centres undefined) | i
Cc1ccccc1-n1c(SCc2ccc(Cl)cc2)nc2[nH]ncc2c1=O | 10µM*
O=C(Nc1ccc(F)c(F)c1)C1CCCN(S(=O)(=O)c2cccc3nonc23)C1 (centres undefined) | 31%
SMILES | Pf Dd2 growth
COc1ccc(C(=O)NC2CCN(c3ccc(C)cc3)C2=O)cc1F (centres undefined) | i
CCC(=O)N1CCCC(c2nc(-c3ccccc3)no2)CCNC(=O)CC1 (centres undefined) | 31%
CC(=O)c1cccc(NC(=O)Cn2cccc2-c2nc(-c3ccc4c(c3)OCO4)no2)c1 | i
CCNC(=O)N(C1CC1)C1CCOC2(CCN(C(=O)c3ocnc3C)CC2)C1 (centres undefined) | 7%
COC(=O)c1ccc(N2C[C@H]3OC(=O)N(CCc4ccc(OC)cc4)[C@H]3C2)nc1 | -11%
Cc1cc2c(cc1C(=O)N1C[C@@H](CN(C)CCO)[C@@H](CO)C1)OCCO2 | -21%
CCOc1ccccc1C(=O)N1CCC(Oc2nccnc2N(C)C)C1 (centres undefined) | -29%
CC(C)(C)c1ccc(C(=O)Nc2nc3c(s2)C[C@@H]2[C@](C)(CO)[C@H](O)CC[C@@]2(C)[C@@H]3CC(=O)N2CCC(C(N)=O)CC2)cc1 | 11µM*
Cc1cnc(CCNC(=O)NC(C)(C)C)n1Cc1ccccc1 | 4µM*
CN1CCN(c2nc3c(c(=O)[nH]2)CCN(Cc2ccc(Cl)cc2F)CC3)CC1 | 10%[5.79 µM]
Cn1nc(C(=O)N2CCC3(CC2)N=C(c2cccc(Br)c2)NO3)c2ccccc21 | i
COc1ccc(C2=NOC3(CCCN(C(=O)c4ccc(C(F)(F)F)cc4)C3)C2)cc1 (centres undefined) | -19%
CCOC(=O)c1[nH]c2c(c1Cc1ccccc1)C(=O)CC(c1ccc(OC)cc1)C2 (centres undefined) | 11µM*
CN1CCC2(CC1)CN(C(=O)CCc1ccccc1)Cc1ccccc1O2 | 1µM*
Fc1ccc(-c2cc(-c3ccccc3)c3c(n2)-c2ccccc2OC3)cc1 | i
CC(C)NC(=O)NC[C@H]1OC[C@@H](NC2CCNCC2)[C@@H]1O | -6%[44.1 µM]
COc1cc(C(=O)Nc2nc3c(s2)Cc2c(Br)ccc(OC)c2-3)cc(OC)c1OC | 3.2µM*
COc1ccccc1CC(=O)N1CCCc2ncc(C(=O)Nc3cccc(Cl)c3)cc21 | 2.5µM*
CC(C)CN1CCN(C(=O)c2ccc3c(c2)C(O)CCCCCN3C)CC1 (centres undefined) | i
Cn1c(CO[C@H]2CN(C(=O)c3ccno3)C[C@H]2F)nc2ccccc21 | i
CN1C[C@H](C(=O)Nc2ccncn2)C[C@H]1c1cccc(C(F)(F)F)c1 | -5%[44.1 µM]
CCOc1ccc(C(=O)NC2CCCN(c3cc(-c4ccc(OC)cc4)[nH]n3)C2)cc1 (centres undefined) | i
CCn1cc(S(=O)(=O)N2CC(N(C)Cc3cccnc3)C2)cn1 | 2%
Cc1sc2c(c1C)c(=O)n(-c1ccc(Cl)cc1)c(=O)n2Cc1cc(=O)n2ccccc2n1 | i
NC(=O)CN1C(=O)CO[C@H]2CN(Cc3ccc(Cl)cc3)C[C@H]21 | -16%[44.1 µM]
SMILES | Pf Dd2 growth
Cn1cnc2cc(-c3cccc4[nH]ccc34)cc(C(=O)NCc3cccnc3)c21 | i
O=C(N[C@H](c1cccs1)C1CC(O)C1)c1n[nH]c2c1COCC2 (some centres undefined) | -13%
CC(C)c1ccc(NC(=O)c2ccc(F)c(S(=O)(=O)N3CCCC3)c2)cc1 | -24%
CC(=O)NCCCC(=O)N1CCC2(CC1)CN(C(=O)N(C)C)Cc1ccccc1O2 | -1%
O=C(O)[C@H](Cn1ccc(=O)[nH]c1=O)NC1CCOCC1 | 1%[44.1 µM]
Cn1cc(-c2cc(-c3ccncc3)c3cncn3c2)cn1 | i
O=C(CCc1nc(C2CCOC2)no1)NC1CCCCCCC1 (centres undefined) | 23%
Cc1cccc(C(=O)N2C(C(=O)NCc3ccccc3)COC23CCC(C)CC3)c1 (centres undefined) | i
CCC(=O)N1CCCN(S(=O)(=O)c2ccccc2)CCC(=O)NCC1 | 10%
COCc1cc(C)nc2sc(C(=O)Nc3ccccc3O)c(N)c12 | 8.9µM*
CC(c1cccs1)N(C)C(=O)c1ccc(C(F)(F)F)cc1 (centres undefined) | -20%[44.1 µM]
Cn1cccc1C(=O)N[C@H]1C[C@H]2C(=O)Nc3cc(Cl)ccc3C(=O)N2C1 | -21%[44.1 µM]
CCc1ncc(-c2ccccc2)[nH]1 | -22%[44.1 µM]
CCOC(=O)c1c(NC(=O)c2ccc(S(=O)(=O)N3CCC(C)CC3)cc2)sc2c1CCN(C)C2 | 8.9µM*
CCN(CCO)C(=O)CC1C(=O)NCCN1Cc1cccnc1 (centres undefined) | -1%
O=C(NCC1(COc2cccnc2)C[C@@H](O)[C@@H](O)C1)C1CC1 (some centres undefined) | 7.9µM*
COCCN1C(=O)CCc2cc(NC(=O)CC(C)C)ccc21 | -4%
CC(=O)N1Cc2ccccc2CC2(CCCN(CC3CCNC3)C2)C1 (centres undefined) | -4%
CCOc1ccc(NC(=O)c2cc3cc4cc(OC)ccc4nc3s2)cc1 | -2%
O=C(Cc1ccc(F)cc1)N1CCC[C@H]1c1nc(-c2ccc(F)cc2)no1 | i
O=[S+]1([O-])NCC2(CCCN(Cc3cccc4ccccc34)C2)Nc2ccccc21 (centres undefined) | -6%
COc1ccc(C(=O)N2[C@@H]3CC[C@H]2CC(NC(=O)c2cnc(C)cn2)C3)cc1OC (some centres undefined) | i
